Test [1] can be described thus: Cell Viability - Jurkat (AID 426;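 active = dose-dependent loss of cell ATP signal giving a full or clear fitted curve, ranked by lower potency value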; also: potency is read from the fitted curve at half-maximal effect). To be noted: qHTS. The method in brief: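 Cytotoxicity was scored as loss of cellular ATP, measured by luciferase-based luminescence, in Jurkat clone E6-1 cells after 40 h compound treatment; tamoxifen and doxorubicin served as positive controls.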
Background: qHTS replaces the single test concentration by a dilution series.

Test [2] is described as follows: Cell Viability - Hek293 (AID 427;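 active = compounds whose dose-response curve shows a full or clear partial loss of cell viability, called from curve shape rather than a numeric limit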;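 also: potency is read from the fitted curve at half-maximal effect; cells exposed to compound for 40 hours at 37 °C before reading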). To be noted: qHTS. The method in brief: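 AC50 values derive from Hill-modelled concentration-response of ATP-based luminescence, normalized between DMSO-only and 100 uM tamoxifen controls. Cells were exposed in complete culture medium for 40 hr at 37 °C before detection.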
Test [3] is described as follows: Cell Viability - HepG2 (AID 433; calls by dose curve; also: potency is read from the fitted curve at half-maximal effect). The following applies: qHTS. The method in brief:
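HepG2 cells, 1500 per well, treated 40 hr at 37 °C in complete medium; viability from intracellular ATP by CellTiter-Glo luminescence. Normalized to DMSO and 100 uM tamoxifen; AC50 from Hill fit of qHTS concentration-response.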

Test [4] is described as follows: Cell Viability - SK-N-SH (AID 435; calls by dose curve;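 also: potency is read from the fitted curve at half-maximal effect; compound exposure lasted 40 h at 37 °C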). To be noted: SK-N-SH neuroblastoma cell viability qHTS. The method in brief: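 SK-N-SH neuroblastoma cells (1500/well) treated 40 h at 37 °C in complete medium; viability read as cellular ATP by CellTiter-Glo luminescence. Normalized to DMSO and 100 uM tamoxifen; AC50 from Hill fits of qHTS concentration-response.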
Test [5] in a line: Cell Viability - N2a (AID 540).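 Also: plate controls were DMSO alone for no effect and tamoxifen control for full effect; nearly all actives have a fitted effect of over 45% in size.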 To be noted: N2a mouse neuroblastoma cell viability; activity change, negative = cytotoxicity: at 92.2 µM (top of the series). The gist of the method: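 In this qHTS cytotoxicity screen, ATP-dependent luciferase luminescence reports viable N2a cells after a 40 hr compound exposure in complete culture medium. Potencies are AC50 values from standard Hill equation fits.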

Test [6] can be described thus: Cell Viability - Renal Proximal Tubule (AID 545). Also: nearly all actives have a fitted effect of over 40% in size. To be noted: renal proximal tubule cells viability, primary cells of rat origin; at 91.7 µM (top of the series). The gist of the method: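 Rat renal proximal tubule primary cells, 1000/well, exposed to compounds for 40 hr at 37 °C in complete medium; cellular ATP read by CellTiter-Glo luminescence. AC50 from concentration-response fitted with standard Hill equation.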

A short description of test [7]: Cell Viability - Mesenchymal (AID 546).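 Also: cells exposed to compound for 40 hours before reading.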 To be noted: mesenchymal cells viability, qHTS; activity change, negative = cytotoxicity: at 91.7 µM (top of the series). The method in brief: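 In this qHTS cytotoxicity format, glomerulus-derived human mesenchymal kidney cells received compound for 40 hr, then luciferase-based ATP quantitation. Concentration-response data were fitted with the Hill equation.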

Test [8] is described as follows: Cellular Toxicity (caspase-3) HepG2 (AID 654).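 Also: cells exposed to compound for 16 hours before reading; 0% = DMSO alone and 100% = caspase signal from 100 µM tamoxifen.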 To be noted: HepG2 caspase-3 activation, luminescence, 0% = DMSO only, 100% = tamoxifen; series mostly up to 92.2 µM. The gist of the method: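 Concentration-response AC50 values reflect caspase-3/7 induction in HepG2 cells after 16 hours of compound exposure, quantified by luminescence from liberated aminoluciferin and referenced to 100 uM tamoxifen as full stimulation.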

Test [9] can be described thus: qHTS Assay for Identification of Small Molecule Inducers of Hypoxia Response (AID 2120; active = well fitted curve in the direction sought with a large enough effect in the signal ratio, with a control signal flat, not every such curve was filed as active; the % refers to the signal ratio; also: 0% is about no effect). To be noted: hypoxia response reporter cells, beta-lactamase ratio readout; series mostly up to 104 µM. The gist of the method: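 HRE-bla ME-180, 2500 cells/well, 0.5% dialyzed FBS medium; cpd titration, 17 h 37 degrees C; CCF4 2.5 h RT; Ex 405, Em 460/530 ratio -> %Activity, AC50.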

The target in test [10] is Vitamin D3 receptor (Homo sapiens) (UniProt P11473). Description: qHTS assay for small molecule antagonists of vitamin D receptor signaling (AID 588541; calls by dose curve;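 also: receptor activated by calcitriol during compound treatment; % is scaled to controls: 0 for no effect and ±100 for the full control effect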). To be noted: HEK293T VDR-UAS-bla, beta-lactamase ratio, antagonist mode; series mostly up to 76.7 µM. The method in brief: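 VDR-UAS-bla HEK293T cells (2000/well, 2% charcoal-stripped FBS) were treated with titrated compounds plus 1-alpha,25-dihydroxyvitamin D3 (50 nM or 3 nM final) for 16 h at 37 C. CCF4 beta-lactamase fluorescence was read; Hill fits gave IC50.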

The target is the same in test [11]. In words: qHTS assay for small molecule agonists of vitamin D receptor signaling (AID 588543; calls by dose curve;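 also: 0% = DMSO basal and 100% = reference agonist control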). To be noted: HEK293T VDR-UAS-bla, beta-lactamase ratio, 16 h; series mostly up to 76.8 µM. The gist of the method:
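VDR-UAS-bla HEK293T cells, 2000/well, 2% charcoal-stripped FBS; compound titration 16 h at 37 C; CCF4 beta-lactamase ratio read. Normalized to 50 nM 1-alpha,25-dihydroxyvitamin D3 (100%) and DMSO; Hill fit gives EC50, efficacy.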

Test [12] has as its target Voltage-gated inwardly rectifying potassium channel KCNH2 (Homo sapiens) (UniProt Q12809). Description: qHTS Assay for Small Molecule Inhibitors of the Human hERG Channel Activity (AID 588834).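 Also: top concentration of the series differs between compounds; % is scaled to controls: 0 for no effect and ±100 for the full control effect; lower thallium flux fluorescence means stronger hERG block; nearly all actives have a fitted effect of over 50% in size.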 The following applies: U2OS BacMam hERG, FluxOR thallium flux fluorescence; series mostly up to 92.2 µM. The method in brief: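 Thallium serves as surrogate for K+ influx through BacMam-delivered hERG in U2OS cells. Compounds are added for about 10 minutes after dye loading; stimulation buffer then starts flux, monitored kinetically on FDSS.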

A short description of test [13]: qHTS assay for small molecule disruptors of the mitochondrial membrane potential - 5 hr assay (AID 651755; calls by dose curve; also: % is scaled to controls: 0 for no effect and ±100 for the full control effect; nearly all actives have a fitted effect of over 40% in size). The following applies: JC-1-type ratio dye; series mostly up to 92.2 µM. The method in brief: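 Seed HepG2 overnight, add compound, incubate 5 hr at 37C and 5% CO2, stain 30 min with Mito-MPS, then measure monomer (490/535 nm) and aggregate (540/590 nm) fluorescence.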

In test [14] the target is Nuclear receptor ROR-gamma (Homo sapiens) (UniProt P51449). In words: qHTS assay for small molecule antagonists of the retinoid-related orphan receptor gamma (ROR-gamma) signaling pathway (AID 651802).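 Also: CHO cells with doxycycline-induced ROR-gamma expression; luciferase reporter luminescence driven by ROR response element; % is scaled to controls: 0 for no effect and ±100 for the full control effect; nearly all actives have a fitted effect of over 60% in size.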 The following applies: ROR-gamma antagonist cell reporter assay; series mostly up to 92.2 µM. The method in brief:
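Doxycycline-induced reporter activity in engineered CHO cells (TET-inducible ROR, RORE-LUC) was measured by luminescence after 16hr compound exposure at 37C.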

Test [15] can be described thus: qHTS assay for small molecule agonists of the antioxidant response element (ARE) signaling pathway measured by Nrf2-dependant transcriptional activity - cell viability counter screen (AID 720653; active = well fitted curve in the direction sought with a large enough effect in the repeat runs; an effect the other way counts as inactive or inconclusive; also: % is scaled to controls: 0 for no effect and ±100 for the full control effect). To be noted: ARE-bla HepG2 viability, CellTiter-Glo ATP luminescence, 16 h; max response: hits give low values. The method in brief:
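ARE-bla HepG2 cells (2,000/well) rested 5 hrs at 37C/5% CO2, then exposed to compounds in DMSO for 16 hrs. Viability was read in the same wells as intracellular ATP by luminescence, 30 min at room temperature after reagent addition.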

Test [16] in a line: qHTS assay for cell viability of HEK293 cells (AID 743288). Also: % is scaled to controls: 0 for no effect and ±100 for the full control effect; nearly all actives have a fitted effect of over 50% in size. The following applies: ATP luminescence (CellTiter-Glo), 18 h; max response: hits give low values. The gist of the method: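 Steps: plate 2,000 parental HEK293 cells per well; incubate ≥5 h, 37 C; add compounds in DMSO; incubate 18 h, 37 C; add CellTiter-Glo; wait 30 min at room temperature; read luminescence.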
Test [17] can be described thus: qHTS assay for cell viability of the p53RE-bla HCT-116 cell line (AID 743292). Also: % is scaled to controls: 0 for no effect and ±100 for the full control effect; nearly all actives have a fitted effect of over 55% in size. To be noted: p53RE-bla HCT-116 viability, ATP luminescence, 16 h; series mostly up to 95 µM. The gist of the method:
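ATP-based luminescent viability (CellTiter-Glo, 30 min RT) after 16 h compound treatment at 37 C of p53RE-bla HCT-116 cells, seeded at 4,000 cells/well and rested 5 h before dosing.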

The target in test [18] is Glutathione peroxidase 1 (Homo sapiens) (UniProt P07203). In words: Primary qHTS Assay for Inhibitors of Recombinant Selenoprotein Glutathione Peroxidase 1 (GPX1) (AID 1845191). Also: nearly all actives have a fitted effect of over 65% in size. To be noted: recombinant GPX1, GR-coupled NADPH fluorescence, 15 min; series mostly up to 48.8 µM. The method in brief:
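GPX1 10 nM, GR 100 nM, GSH 1 mM, NADPH 0.5 mM, CHP 0.5 mM (final). 30-min cpd preincubation, RT. Ex340/Em450 read t=0, t=15 min.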

The target of test [19] is Phospholipid hydroperoxide glutathione peroxidase GPX4 (Homo sapiens) (UniProt P36969). In words: Primary qHTS Assay for Inhibitors of Recombinant Selenoprotein Glutathione Peroxidase 4 (GPX4) (AID 1845192). Also: nearly all actives have a fitted effect of over 65% in size. Also: potency is read from the fitted curve at half-maximal effect. The following applies: recombinant GPX4, GR-coupled NADPH fluorescence, 15 min; series mostly up to 50 µM. The gist of the method:
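qHTS, GR-coupled: GPX4 200 nM + cpd 30 min RT → GSH 1 mM, NADPH 0.5 mM, GR 100 nM → CHP 0.5 mM start; fluor 340/450 at t0 and t15 min; no-enzyme wells as control.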

Unmarked numbers belong to inactive results. Records with an inconclusive call do not appear. Activity calls are given as the source filed them. Unless noted, calls follow the shape of the dose curve; as a rule, active = well fitted curve in the direction sought with a large enough effect; inconclusive = small, poorly fitted or top-dose-only effect, or another doubt; inactive = no such curve, though single readings can be large; an effect the other way counts as inactive or inconclusive.

Chain of Vitamin D3 receptor (Homo sapiens) (P11473 whole entry, looked up): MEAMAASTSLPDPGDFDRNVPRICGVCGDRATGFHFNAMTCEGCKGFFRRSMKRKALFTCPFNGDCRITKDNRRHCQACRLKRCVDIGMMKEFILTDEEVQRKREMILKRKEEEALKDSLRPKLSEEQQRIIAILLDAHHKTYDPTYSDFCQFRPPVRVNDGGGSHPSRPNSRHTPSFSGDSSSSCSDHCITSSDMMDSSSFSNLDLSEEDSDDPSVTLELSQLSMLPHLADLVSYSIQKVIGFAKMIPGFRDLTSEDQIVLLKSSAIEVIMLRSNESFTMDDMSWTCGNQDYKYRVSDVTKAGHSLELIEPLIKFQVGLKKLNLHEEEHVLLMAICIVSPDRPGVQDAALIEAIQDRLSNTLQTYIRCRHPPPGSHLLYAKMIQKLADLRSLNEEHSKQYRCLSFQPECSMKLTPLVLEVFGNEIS
Chain of Voltage-gated inwardly rectifying potassium channel KCNH2 (Homo sapiens) (Q12809 whole entry, looked up): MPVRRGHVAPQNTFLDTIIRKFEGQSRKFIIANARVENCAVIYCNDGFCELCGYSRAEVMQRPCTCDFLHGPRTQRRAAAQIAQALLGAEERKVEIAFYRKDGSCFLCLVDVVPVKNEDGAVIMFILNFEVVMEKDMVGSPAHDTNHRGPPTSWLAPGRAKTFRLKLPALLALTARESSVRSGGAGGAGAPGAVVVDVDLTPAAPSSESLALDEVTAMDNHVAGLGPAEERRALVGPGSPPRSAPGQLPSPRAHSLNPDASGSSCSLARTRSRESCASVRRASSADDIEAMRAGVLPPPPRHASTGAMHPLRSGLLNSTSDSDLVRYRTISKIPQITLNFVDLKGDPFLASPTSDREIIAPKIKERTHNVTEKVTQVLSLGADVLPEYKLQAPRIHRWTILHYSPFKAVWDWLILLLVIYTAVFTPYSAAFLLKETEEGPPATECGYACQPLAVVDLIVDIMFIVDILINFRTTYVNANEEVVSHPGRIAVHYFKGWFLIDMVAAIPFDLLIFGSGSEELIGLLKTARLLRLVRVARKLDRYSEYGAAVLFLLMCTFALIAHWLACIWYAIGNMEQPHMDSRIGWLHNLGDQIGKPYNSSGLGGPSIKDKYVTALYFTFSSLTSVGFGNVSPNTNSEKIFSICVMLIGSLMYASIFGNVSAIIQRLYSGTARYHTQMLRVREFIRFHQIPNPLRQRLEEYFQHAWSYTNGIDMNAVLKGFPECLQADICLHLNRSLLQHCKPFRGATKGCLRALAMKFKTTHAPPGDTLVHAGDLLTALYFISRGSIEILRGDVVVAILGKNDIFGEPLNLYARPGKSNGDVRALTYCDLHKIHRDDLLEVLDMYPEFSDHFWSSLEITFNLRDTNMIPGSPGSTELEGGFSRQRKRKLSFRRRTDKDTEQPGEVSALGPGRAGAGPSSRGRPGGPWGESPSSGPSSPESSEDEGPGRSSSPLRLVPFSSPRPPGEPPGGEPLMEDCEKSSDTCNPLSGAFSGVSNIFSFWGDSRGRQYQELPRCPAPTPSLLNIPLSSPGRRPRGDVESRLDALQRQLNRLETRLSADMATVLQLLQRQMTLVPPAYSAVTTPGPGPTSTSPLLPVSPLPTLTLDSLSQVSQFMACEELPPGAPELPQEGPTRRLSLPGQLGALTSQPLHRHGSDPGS
Chain of Nuclear receptor ROR-gamma (Homo sapiens) (P51449 whole entry, looked up): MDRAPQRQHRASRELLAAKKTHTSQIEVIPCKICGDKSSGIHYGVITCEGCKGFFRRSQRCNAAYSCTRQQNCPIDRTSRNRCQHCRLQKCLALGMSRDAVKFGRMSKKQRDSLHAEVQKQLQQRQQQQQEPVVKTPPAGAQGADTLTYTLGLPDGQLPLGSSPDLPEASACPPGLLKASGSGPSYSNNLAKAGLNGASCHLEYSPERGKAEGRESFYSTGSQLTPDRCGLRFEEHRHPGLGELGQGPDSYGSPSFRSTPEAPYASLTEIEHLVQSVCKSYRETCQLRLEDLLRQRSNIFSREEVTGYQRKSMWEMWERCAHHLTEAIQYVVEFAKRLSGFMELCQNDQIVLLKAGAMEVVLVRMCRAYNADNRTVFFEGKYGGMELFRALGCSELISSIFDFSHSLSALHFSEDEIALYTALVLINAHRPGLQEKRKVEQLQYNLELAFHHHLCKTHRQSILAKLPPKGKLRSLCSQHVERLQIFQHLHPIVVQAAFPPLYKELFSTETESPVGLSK
Chain of Phospholipid hydroperoxide glutathione peroxidase GPX4 (Homo sapiens) (P36969 whole entry, looked up): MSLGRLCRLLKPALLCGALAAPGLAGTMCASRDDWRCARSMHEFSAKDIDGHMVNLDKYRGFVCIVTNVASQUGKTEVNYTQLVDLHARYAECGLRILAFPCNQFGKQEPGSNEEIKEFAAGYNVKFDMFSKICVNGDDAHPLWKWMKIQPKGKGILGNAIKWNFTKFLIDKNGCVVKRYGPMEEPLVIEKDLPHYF
Chain of Glutathione peroxidase 1 (Homo sapiens) (P07203 whole entry, looked up): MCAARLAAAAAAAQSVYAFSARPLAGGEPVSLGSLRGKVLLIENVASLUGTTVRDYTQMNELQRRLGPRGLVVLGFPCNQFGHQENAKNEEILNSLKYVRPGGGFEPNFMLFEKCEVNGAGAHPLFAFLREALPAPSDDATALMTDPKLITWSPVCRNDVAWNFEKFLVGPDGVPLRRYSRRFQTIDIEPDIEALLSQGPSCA

With `O=C(O)c1ccccc1`, the Potency in test [1], in test [2], in test [3] and in test [4] was more than 92 µM throughout. In addition, the values for the activity change, negative = cytotoxicity in [5], in test [6] and in [7] were 6.89%, -3.81% and 4.89%, respectively. The outcome in test [8], in [9], in [10] and in [11] was inactive. Also, the Potency result in test [12], in test [13], in test [14] and in test [17] was “inactive” each time. Moreover, the max response in [15] is 1.2%; in test [16], -1.04%.

Take `CC1(C)C2CCC1(C)C(O)C2` (stereo not drawn): the Potency entry in test [18] and in test [19] was “inactive” throughout.

Take `C=C(C)C1CC=C(C)C(O)C1` (stereo not drawn): the Potency in test [1], in test [2], in test [3] and in test [4] was more than 92 µM throughout. The activity change, negative = cytotoxicity in test [5] was -0.158%; in [6], 6.86%; in [7], 2.7%. In addition, the compound was classed as inactive in test [8] and in test [9]. Also, the Potency entry in test [12], in [13], in [14] and in test [17] was “inactive” in each case. Besides, the max response is -2.07% in test [15] and 0.258% in test [16].

Take `CCCCC/C=C/C/C=C/CCCCCCCC(=O)O`: in test [18], the Potency result was “inactive”. Moreover, the Potency in test [19] was 4.47 µM (active).

For the compound `C=CC(C)(CCC=C(C)C)OC(C)=O` (stereo not drawn), the outcome in [10] and in [11] was inactive. Further, the max response was -13.5% in [15] and -14.2% in [16]. Besides, the Potency entry in [17] was “inactive”.

For `C=CC(=C)CCC=C(C)C`, the Potency in [1], in test [2], in test [3] and in test [4] was more than 92 µM in each case. The activity change, negative = cytotoxicity in [5] is 5.78%; in test [6], 6.82%; in test [7], -3.53%. The call in test [8], in [9], in test [10] and in test [11] was inactive. In addition, the Potency entry in test [12], in [13], in test [14] and in test [17] was “inactive” throughout. For the same compound, the max response in test [15] was 6.84%; in test [16], 1.18%.
